Among all 2,000 compounds or so, about 100 (5%) were called active. Rule as the data show it: active = z-score above about 2; inactive = the rest. This excerpt belongs to a sample that is enriched for actives.

This assay in a line: modulators of mitochondrial supercomplex assembly, cell-based, luminescence, Hoechst nuclei count (AID 1645838).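 As to all read-outs here: control cybrid cells.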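 As to z-score: higher means more mitochondrial supercomplex formation.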 The note with it: Cells, luminescence/Hoechst cell count ratio, supercomplex reporter; for z-score: stronger effect = higher value; for cell count: measured here: cell number, Hoechst nuclei count.
Setting [1] is: library stock concentration (final well concentration not given) 46 uM.
Where [2] appears, read: library stock concentration (final well concentration not given) 278 uM.
[3] abbreviates: library stock concentration (final well concentration not given) 1.67 mM.
The mark [4] stands for this setting: library stock concentration (final well concentration not given) 10 mM.
The mark [5] stands for this setting: library stock concentration (final well concentration not given) 80 uM.
Where [6] appears, read: library stock concentration (final well concentration not given) 400 uM.
Setting [7] is: library stock concentration (final well concentration not given) 2 mM.

As to `COc1cccc(-c2ccc(NC(=O)C3=C(C(=O)O)CCC3)c(F)c2)c1`, the z-score reads like this: under setting [1], 0.0997 (inactive); under setting [2], 0.11 (inactive); under setting [3], -0.285 (inactive); under setting [4], 7.02 (active). For the same compound, the cell count is 6810 under setting [1], 6860 under setting [2], 6660 under setting [3] and 3760 under setting [4].

Take `NC(=O)c1cccc(-c2cccc(OC(=O)NC3CCCCC3)c2)c1`: the z-score is -0.595 (inactive) and the cell count was 5600.

Regarding `C[C@@H](O)CCC[C@H](O)/C=C/C1=C(C/C=C\CCCC(=O)O)C(=O)CC1`, the z-score is -0.229 (inactive) and the cell count worked out at 5100.

Turning to `c1ccc(Cc2ccncc2)cc1`, the z-score by setting is: under setting [5], -0.46 (inactive); under setting [6], -0.111 (inactive); under setting [7], -0.201 (inactive); under setting [4], -0.169 (inactive). Also, the cell count under setting [5] came to 5970, the cell count under setting [6] was 5030, the cell count under setting [7] was determined as 5260 and the cell count under setting [4] was found to be 5220.

Regarding `CC/C=C\C/C=C\C/C=C\CCCCCCCC(=O)O`, the z-score was -0.381 (inactive) and the cell count came out at 5900.

On to `CCCCCCCCCCCC(=O)CC(=O)N[C@H]1CCOC1=O`, for which the z-score was -0.866 (inactive) and the cell count is 5800.

On to `CCCCC[C@H](O)/C=C/[C@H]1CC[C@@H](O)[C@@H]1CCCCCCC(=O)O`, for which the z-score was 0.234 (inactive) and the cell count came out at 5240.

Consider `CC1COCCN1c1cc(C2(S(C)(=O)=O)CC2)nc(-c2cccc3[nH]ccc23)n1` (stereo not given), for which the outcome (library stock 10 mM) is “inactive; censored for cell count”. For the same compound, the z-score reads like this: under setting [5], -0.307 (inactive); under setting [6], -0.152 (inactive); under setting [7], 2.1 (active). For the same compound, the cell count was 5900 under setting [5], 5550 under setting [6] and 2180 under setting [7].

In the case of `CCCCC[C@H](O)/C=C/[C@H]1[C@H](O)CC(=O)[C@@H]1CC(=O)CCCCC(=O)O`, the z-score was 0.036 (inactive) and the cell count came to 5230.

As for `CN(C)C1CCc2[nH]c3ccc(NC(=O)c4ccc(F)cc4)cc3c2C1` (stereo not given), the z-score was -0.478 (inactive) under setting [1], -0.381 (inactive) under setting [2], -0.318 (inactive) under setting [3] and -0.368 (inactive) under setting [4]. In addition, the cell count reads like this: under setting [1], 6480; under setting [2], 6070; under setting [3], 6670; under setting [4], 6110.

Regarding `CCCCC[C@H](O)/C=C/[C@H]1C2COC(C2)[C@@H]1C/C=C/CCCC(=O)O` (stereo not given in full), the z-score is -0.6 (inactive) and the cell count came to 5320.

Turning to `Cc1cc(Nc2cc(N3CCN(C)CC3)nc(Sc3ccc(NC(=O)C4CC4)cc3)n2)n[nH]1`, the outcome was “inactive; censored for cell count” (library stock 80 µM), “inactive; censored for cell count” (library stock 400 µM), “inactive; censored for cell count” (library stock 2 mM) and “inactive; censored for cell count” (library stock 10 mM). Under setting [5], the z-score is 5.13 (active). Further, the cell count under setting [5] amounted to 1630.

Consider `CCCCC(C)(C)[C@H](O)/C=C/[C@H]1C=CC(=O)[C@@H]1CCCCCCC(=O)O`, for which the z-score is 0.218 (inactive) and the cell count came to 4930.

Turning to `CCCCC[C@@H](O)/C=C/[C@H]1[C@H](O)CC(=O)[C@@H]1C/C=C\CCCC(=O)O`, the z-score is -0.0831 (inactive) and the cell count came to 5100.

Turning to `CCCCCCCCCCCCCCCCCCCCCCCCCCCCCCO`, the z-score was -1.19 (inactive) and the cell count was determined as 5750.

In the case of `CCCCCCCCCCCC(=O)O`, the z-score was 0.0111 (inactive) and the cell count was found to be 5210.

As for `CCCCCCCCCCCCCCP(=O)(O)O`, the z-score is 1.99 (active) and the cell count was 4360.

In the case of `O=C(O)CCn1nnc2ccccc21`, the z-score was -0.598 (inactive) under setting [1], -0.676 (inactive) under setting [2], -0.406 (inactive) under setting [3] and -0.311 (inactive) under setting [4]. Besides, the cell count is, setting by setting: under setting [1], 7120; under setting [2], 7440; under setting [3], 7310; under setting [4], 7490.

Take `Cn1cncc1[C@@](N)(c1ccc(Cl)cc1)c1ccc2c(c1)c(-c1cccc(Cl)c1)cc(=O)n2C`: the z-score is, setting by setting: under setting [5], 0.384 (inactive); under setting [6], 1.69 (inactive); under setting [7], 2.04 (active); under setting [4], 1.89 (inactive). For the same compound, the cell count amounted to 5540 under setting [5], 3990 under setting [6], 3590 under setting [7] and 3700 under setting [4].

In the case of `CCCCCCCC/C=C\CCCCCCCCCCCCCC(=O)N[C@@H](CO)[C@H](O)/C=C/CCCCCCCCCCCCC`, the z-score was 0.191 (inactive) and the cell count was 5540.

In the case of `CCCCC[C@H]1/C=C/[C@@H]2[C@@H](C/C=C\CCCC(=O)O1)[C@@H](O)C[C@H]2O`, the z-score is -1.49 (inactive) and the cell count was determined as 5780.

As to `Cn1c2cc(S(C)=O)sc2c2cnn(Cc3cccc(N)c3)c(=O)c21` (stereo not given), the z-score runs as follows: under setting [1], 0.266 (inactive); under setting [2], 0.15 (inactive); under setting [3], -0.3 (inactive); under setting [4], -0.338 (inactive). In addition, the cell count reads like this: under setting [1], 6150; under setting [2], 6110; under setting [3], 6540; under setting [4], 6600.

Take `O=P(O)(O)O[C@H]1[C@@H](O)[C@H](O)[C@@H](OP(=O)(O)O)[C@H](OP(=O)(O)O)[C@H]1O`: the z-score is -0.14 (inactive) and the cell count is 4340.

On to `COC(=O)NC(C)CNc1nccc(-c2cn(C(C)C)nc2-c2cc(Cl)cc(NS(C)(=O)=O)c2F)n1` (stereo not given), for which the z-score by setting is: under setting [1], -0.459 (inactive); under setting [2], -0.411 (inactive); under setting [3], 0.775 (inactive); under setting [4], 4.21 (active). Further, the cell count reads like this: under setting [1], 6450; under setting [2], 6190; under setting [3], 4330; under setting [4], 1620.

On to `CCN(C)C(=O)Oc1cccc(C(C)N(C)C)c1` (stereo not given), for which the z-score under setting [5] is -0.403 (inactive), the z-score under setting [6] is -0.339 (inactive), the z-score under setting [7] was -0.314 (inactive) and the z-score under setting [4] was -0.639 (inactive). The cell count amounted to 6790 under setting [5], 6310 under setting [6], 6660 under setting [7] and 6230 under setting [4].

In the case of `CC(C)(C)n1nc(Cc2cccc3ccccc23)c2c(N)ncnc21`, the z-score is -0.348 (inactive) and the cell count came to 5760.

For the compound `Cc1ccc(-c2nn(C(C)(C)C)c3ncnc(N)c23)cc1`, the z-score runs as follows: under setting [1], 0.0479 (inactive); under setting [2], 0.621 (inactive); under setting [3], 1.98 (active); under setting [4], 5.9 (active). The cell count is, setting by setting: under setting [1], 6410; under setting [2], 5940; under setting [3], 6220; under setting [4], 4640.

As to `CC(C)(C)n1nc(-c2ccc(Cl)cc2)c2c(N)ncnc21`, the z-score runs as follows: under setting [5], -0.14 (inactive); under setting [6], 0.32 (inactive); under setting [7], 0.695 (inactive); under setting [4], 1.68 (inactive). In addition, the cell count under setting [5] came out at 5420, the cell count under setting [6] turned out to be 5110, the cell count under setting [7] came out at 5300 and the cell count under setting [4] came to 4150.

(Values after PubChem BioAssay AID1645838 (ICCB-Longwood Screening Facility, Harvard Medical School, 2021).)
